Experimental data as given in PMC5540273 (PLoS ONE, 2017).

Experiments:
Conditions in all cases: concentration: 1 μM, replicates: in singlicate; n = 1
LOK = test system: T1, LOK
T1 construct: gene STK10

LRRK2 = test system: LRRK2
LTK = test system: LTK
LYN = test system: LYN
LZK = test system: T2, LZK
T2 construct: gene MAP3K13

MAK = test system: MAK
MAP3K15 = test system: MAP3K15
MAP3K1 = test system: MAP3K1
MAP3K2 = test system: MAP3K2
MAP3K3 = test system: MAP3K3
MAP3K4 = test system: MAP3K4
MAP4K2 = test system: MAP4K2
MAP4K3 = test system: MAP4K3
MAP4K4 = test system: MAP4K4
MAP4K5 = test system: MAP4K5
MAPKAPK2 = test system: MAPKAPK2
MAPKAPK5 = test system: MAPKAPK5
MARK1 = test system: MARK1
MARK2 = test system: MARK2
MARK3 = test system: MARK3
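Note: KINOMEscan kinase panel screen.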

Structure (SMILES) | %Inh (LOK) [%] | %Inh (LRRK2) [%] | %Inh (LTK) [%] | %Inh (LYN) [%] | %Inh (LZK) [%] | %Inh (MAK) [%] | %Inh (MAP3K15) [%] | %Inh (MAP3K1) [%] | %Inh (MAP3K2) [%] | %Inh (MAP3K3) [%] | %Inh (MAP3K4) [%] | %Inh (MAP4K2) [%] | %Inh (MAP4K3) [%] | %Inh (MAP4K4) [%] | %Inh (MAP4K5) [%] | %Inh (MAPKAPK2) [%] | %Inh (MAPKAPK5) [%] | %Inh (MARK1) [%] | %Inh (MARK2) [%] | %Inh (MARK3) [%]
COc1cc2nccc(Nc3cccc(Oc4ccccc4)c3)c2cc1OC.Cl [GW284543] | 0 | 48 | 0 | 0 | 0 | 12 | 0 | 0 | 0 | 0 | 0 | 0 | 0 | 0 | 0 | 15 | 0 | 0 | 8 | 31
Nc1n[nH]c2ncc(-c3ccccc3)cc12 [SB-517081] | 0 | 0 | 0 | 0 | 0 | 17 | 0 | 6 | 15 | 0 | 3 | 0 | 0 | 0 | 0 | 19 | 0 | 0 | 0 | 0
Fc1cccc(CSc2nnc(-c3ccc4c(c3)CCO4)o2)c1 | 9 | 10 | 16 | 19 | 0 | 5 | 15 | 26 | 2 | 2 | 0 | 8 | 0 | 0 | 0 | 25 | 16 | 0 | 20 | 5
COc1cccc(C2=C(Nc3cccc(C(=O)O)c3)C(=O)NC2=O)c1 [SB-390770] | 22 | 27 | 32 | 0 | 0 | 33 | 1 | 25 | 0 | 3 | 20 | 0 | 11 | 12 | 15 | 6 | 0 | 15 | 0 | 0
Cc1ccc(Oc2ccc(Nc3ncnc4cc[nH]c34)cc2C)cn1 | 1 | 0 | 0 | 0 | 40 | 25 | 38 | 0 | 4 | 30 | 6 | 0 | 0 | 0 | 0 | 0 | 30 | 20 | 4 | 3
Cc1nc(N(C)[C@H]2CN(C(=O)CC#N)CC[C@H]2C)c2cc[nH]c2n1 | 0 | 0 | 0 | 0 | 0 | 9 | 0 | 10 | 10 | 7 | 12 | 1 | 0 | 0 | 0 | 0 | 10 | 9 | 0 | 0
COc1cc2ncn(-c3cc(OCc4ccncc4)c(C(N)=O)s3)c2cc1OC [GSK336313] | 0 | 0 | 2 | 0 | 0 | 23 | 11 | 25 | 0 | 0 | 0 | 0 | 0 | 0 | 3 | 5 | 0 | 0 | 0 | 0
Cc1cccc(-c2cc(-c3c[nH]nc3-c3ccccn3)ccn2)c1 [GW679395] | 0 | 10 | 4 | 0 | 12 | 33 | 0 | 5 | 6 | 0 | 13 | 0 | 0 | 0 | 0 | 17 | 0 | 0 | 0 | 0
O=C(NCc1cccs1)c1cc(C(=O)c2c(Cl)cccc2Cl)c[nH]1 [GW823670] | 21 | 0 | 11 | 1 | 0 | 0 | 0 | 0 | 0 | 0 | 0 | 0 | 0 | 0 | 3 | 0 | 0 | 0 | 0 | 50
COc1cc(OC)cc(-c2cc3cnc(N)nc3nc2NC(=O)NC(C)(C)C)c1 | 13 | 0 | 0 | 0 | 0 | 0 | 0 | 0 | 0 | 13 | 32 | 0 | 0 | 0 | 0 | 0 | 0 | 0 | 8 | 0
Nc1nc(-c2ccccc2F)c(-c2ccnc3ccccc23)s1 [GW560459] | 0 | 8 | 22 | 0 | 30 | 23 | 0 | 3 | 0 | 0 | 1 | 0 | 0 | 11 | 0 | 9 | 0 | 0 | 0 | 4
COC(=O)c1c(-c2ccccc2)c2cc(Br)ccc2c(=O)n1Cc1ccc(NC(=O)CCC(=O)O)cc1 | 20 | 4 | 3 | 8 | 4 | 8 | 18 | 12 | 0 | 18 | 38 | 0 | 0 | 0 | 0 | 16 | 4 | 7 | 6 | 0
Cc1nn2c(=O)cc(N3CCOCC3)nc2n1Cc1cccc(Cl)c1Cl [GSK2342769] | 0 | 22 | 0 | 0 | 0 | 20 | 9 | 17 | 16 | 0 | 7 | 0 | 0 | 0 | 0 | 15 | 0 | 0 | 0 | 0
CCS(=O)c1ccc(-c2coc3ccc(-c4nnc(C)o4)cc23)cc1 (stereo not drawn) | 17 | 5 | 0 | 0 | 34 | 15 | 0 | 3 | 8 | 20 | 0 | 0 | 0 | 5 | 4 | 0 | 7 | 4 | 8 | 17
O=C1NC(=O)C(c2ccccc2)=C1Nc1cccc(O)c1 [SB-390534] | 23 | 0 | 1 | 0 | 0 | 26 | 17 | 0 | 4 | 49 | 24 | 26 | 0 | 1 | 0 | 27 | 20 | 3 | 9 | 22
CCC(=O)c1c(-c2ccccc2)c2cc(Cl)ccc2c(=O)n1Cc1cc(S(C)(=O)=O)n(CC(F)F)n1 | 0 | 0 | 0 | 0 | 0 | 14 | 2 | 0 | 0 | 0 | 9 | 0 | 0 | 0 | 0 | 0 | 5 | 0 | 1 | 0
Cl.NS(=O)(=O)c1cccc(Nc2cc(-c3ccc(F)cc3)n[nH]2)c1 [GW824645] | 0 | 0 | 0 | 0 | 0 | 0 | 1 | 0 | 22 | 0 | 1 | 0 | 0 | 0 | 0 | 0 | 0 | 0 | 19 | 14
COc1cc(Nc2nccc(N3CCC(NC(=O)C(C)c4ccc(Cl)cc4)C3)n2)cc(OC)c1OC (stereo not drawn) [GSK1379757] | 0 | 0 | 28 | 0 | 0 | 17 | 0 | 1 | 0 | 0 | 0 | 0 | 0 | 8 | 5 | 14 | 0 | 0 | 0 | 0
C[C@@H]1CC[C@H](C(=O)NC2CCCCC2)CN1c1cc(-c2ccc3c(N)n[nH]c3c2)nc(N)n1 [GSK2291363] | 0 | 0 | 0 | 0 | 0 | 25 | 0 | 21 | 20 | 0 | 28 | 0 | 0 | 7 | 0 | 0 | 0 | 3 | 3 | 0
COc1cccc(C2=C(N(C)c3ccccc3)C(=O)NC2=O)c1 [SB-334865] | 0 | 0 | 0 | 0 | 32 | 24 | 0 | 1 | 4 | 0 | 12 | 0 | 0 | 0 | 0 | 17 | 0 | 0 | 0 | 0
O=C(Nc1n[nH]c2cc(-c3ccccc3F)ccc12)C1CC1 [SB-733371] | 1 | 0 | 0 | 0 | 0 | 0 | 32 | 0 | 0 | 22 | 29 | 16 | 0 | 43 | 18 | 0 | 10 | 0 | 29 | 0
